# The list is not random: actives were taken first. Their share in the collection is about 1.8%.
# MIN6 prolif – MIN6 beta-cell proliferation induction | MIN6 cells proliferation, ATPlite luminescence, 48 h; cells starved in 0.2% serum; 100% = growth in 10% serum | proliferation, % at 10 µM | actives 0.29% (n = 330,000);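 active = compounds whose signal lies at least 3.5 SD above the mean of all wells on their plate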;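 note: 0% = DMSO-treated cells in low-serum medium and 100% = 10% serum control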
# CendR NRP1 mod – alters CendR peptide binding to human NRP-1; inhibition, % at 25 µM; actives 0.85% (n = 360,000); FAM-RPARPAR peptide binding to NRP-1, fluorescence polarization;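 active = inhibition or corrected inhibition above about 18%, plus a signal ratio from 0.5 to 1.5, limit read from the data, passing the limit was not always enough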
# VLA-4 inh – inhibition in a human VLA-4 binding assay | P13612 | VLA-4 expressing cells, ligand binding flow cytometry | inhibition, % (about 7 µM as worked out from the volumes in the protocol) | actives 0.2% (n = 330,000) | AID 2557; in the data active = inhibition above about 50%
# APOBEC3G inh – inhibitors of human APOBEC3G DNA deaminase | actives 0.28% (n = 330,000) | Q9HC16 | recombinant A3G, ssDNA deamination FAM/TAMRA fluorescence | inhibition, % at 20 µM;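 active = inhibition of at least 40% at 20 µM, with no more than 30% in the related APOBEC3A deaminase screen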;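 note: plate controls were DMSO wells with A3G for no effect and wells lacking A3G enzyme for full effect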
# Target sequence (Q9HC16 whole entry, looked up): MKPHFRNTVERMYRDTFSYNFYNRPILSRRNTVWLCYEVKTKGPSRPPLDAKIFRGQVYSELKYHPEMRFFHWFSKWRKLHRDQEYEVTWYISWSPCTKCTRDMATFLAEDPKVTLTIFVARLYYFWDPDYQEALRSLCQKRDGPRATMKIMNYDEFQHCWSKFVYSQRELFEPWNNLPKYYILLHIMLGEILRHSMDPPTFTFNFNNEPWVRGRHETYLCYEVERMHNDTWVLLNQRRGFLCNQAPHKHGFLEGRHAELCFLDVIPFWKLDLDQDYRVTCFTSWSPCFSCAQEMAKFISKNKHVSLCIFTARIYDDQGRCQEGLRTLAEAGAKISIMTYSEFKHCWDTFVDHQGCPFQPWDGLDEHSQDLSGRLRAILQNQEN
# APOBEC3A inh – blocks human APOBEC3A ssDNA deamination; recombinant A3A, FAM/TAMRA ssDNA deamination fluorescence; inhibition, % at 20 µM; actives 0.41% (n = 330,000);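 active = at least 40% inhibition at 20 µM here, with at most 30% in a related deaminase screen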;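 note: plate controls were A3A with DMSO for no effect and wells lacking A3A enzyme for full effect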
# Target sequence (P31941 whole entry, looked up): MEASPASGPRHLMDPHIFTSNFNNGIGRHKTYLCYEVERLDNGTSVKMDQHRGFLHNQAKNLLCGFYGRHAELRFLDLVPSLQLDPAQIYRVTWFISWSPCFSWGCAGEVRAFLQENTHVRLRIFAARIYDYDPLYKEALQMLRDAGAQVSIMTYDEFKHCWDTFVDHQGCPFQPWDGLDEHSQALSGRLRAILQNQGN
# VLA-4 allo CP – human VLA-4 allosteric modulation in cherry picked compounds. inhibition, % at 6.7 µM. actives 2% (n = 1,300). shares compounds with VLA-4 inh. AID 2813. U937 cells, HUTS-21 LIBS mAb binding, flow cytometry; LDV ligand present at threefold Kd; in the data active = inhibition above about 40%;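 note: 0% = ligand without compound and 100% = no ligand background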
# An asterisk follows results filed as active; nt = no result shown.
SMILES,MIN6 prolif,CendR NRP1 mod,VLA-4 inh,APOBEC3G inh,APOBEC3A inh,VLA-4 allo CP
C/C(=N\NC(=O)CSCc1cccc(Br)c1)c1ccc([N+](=O)[O-])cc1,1.1,6.1,50.8*,-6.5,-2.7,6.7
CCOC(=O)c1c(N2C(=O)C=CC2=O)sc(C)c1C,-4.9,-1.9,50.3*,9.9,-1.8,32.0
Cc1cc(/C=C(/C#N)C(=O)Nc2ccccc2)c(C)n1-c1cccnc1,-3.6,4.4,94.5*,-5.4,0.6,-2.2
C=CCNC(=O)c1ccccc1NC(=O)COc1ccc(OC)cc1,-0.7,-3.8,7.0,-2.2,-0.1,1.8
COC(=O)c1ccc(CNC(=O)C2CCC(=O)N(CCc3ccccc3)C2)cc1 (centres undefined),-3.8,17.4,19.3,-6.4,-4.6,nt
COc1ccc(CCNC/C=C/c2ccccc2)cc1,nt,1.8,-2.0,nt,nt,nt
CCN(C[C@H]1N[C@@](Cc2ccccc2)(C(=O)OC)[C@H]2C(=O)N(Cc3ccccc3)C(=O)[C@@H]12)C(=O)COc1ccccc1,-3.0,-8.0,55.6*,-3.6,-0.8,2.9
O=C(Cc1ccc(Cl)cc1)Nc1cccc(S(=O)(=O)Nc2ccccc2F)c1,-1.5,18.0,5.9,-2.3,-0.3,nt
COc1ccc(N)cc1S(=O)(=O)Nc1ccccc1Cl,-0.5,-19.1,-3.9,2.6,2.6,-2.1
CC1=CC(c2ccccc2)=Nc2ccc(C)cc2N1,-0.3,-13.5,66.3*,-1.5,2.6,0.0
COc1cc(CNC(=O)c2cc(C(=O)NCc3cc(OC)cc(OC)c3)n(C)n2)cc(OC)c1,0.2,17.3,nt,4.8,1.6,nt
CCN(CC)C(=O)c1cc(-c2ccc3c(c2)OCO3)on1,-3.0,6.9,55.2*,-6.7,-2.6,-5.5
Cc1cc2n(n1)C(c1sccc1C)Nc1ccccc1-2 (centres undefined),2.0,-1.5,-6.6,-4.6,-1.2,nt
Cc1cc(C)cc(N(CC(=O)Nc2cc(C)ccc2C)S(=O)(=O)c2c(C)[nH]c(=O)[nH]c2=O)c1,-1.5,5.6,5.5,-4.0,-3.1,1.8
O=C1NC(=Nc2ccccc2)S/C1=C\c1cccs1,-3.4,-16.0,9.4,-8.3,-3.6,nt
O=C(CN(CC1CCCO1)C(=O)c1nsc(Cl)c1Cl)NC1CCCC1 (centres undefined),-1.2,4.1,57.0*,-2.8,-0.2,3.8
COc1ccc(NC(=O)CN(C)C(=O)CCNS(=O)(=O)c2ccc(Br)cc2)cc1,2.9,6.6,2.7,-7.3,-3.5,nt
O=C(Nc1cc(S(=O)(=O)N2CCOCC2)ccc1N1CCOCC1)c1ccccc1F,-4.1,5.5,-1.7,-3.8,1.1,nt
COc1ccc([C@@]2(O)c3c(ccc(CC=C(C)C)c3O)NC(=O)[C@@H]2OC)cc1,1.7,-14.0,0.0,-4.6,-5.5,-9.5
CC(C)C(NC(=O)OCc1ccccc1)C(=O)NCc1ccc(C(=O)O)cc1 (centres undefined),0.0,5.8,2.8,-4.7,-0.7,nt
COc1ccccc1CC(=O)N1CCN(S(=O)(=O)c2ccccc2F)CC1,1.2,10.4,51.8*,-1.3,-1.3,-6.7
CCN1CCN(Cc2ccc(NC(=O)c3ccc(C)c(NC(=O)N4CCNC4=O)c3)cc2C(F)(F)F)CC1,-9.0,-11.2,-5.9,-0.5,1.3,6.1
O=[N+]([O-])c1ccc(C[n+]2cccc3c4ccccc4ccc32)cc1,3.3,-6.5,-17.5,-14.6,13.3,nt
Cc1cc(=O)n2[nH]c(SCc3ccc(Cl)cc3)nc2n1,-2.1,-8.7,-7.6,-8.9,-0.2,nt
COC(=O)c1ccc(C2CC(=O)Nc3cc(OC)c(OC)c(OC)c32)cc1 (centres undefined),-3.5,-11.5,1.1,1.0,0.4,-10.2
SMILES,MIN6 prolif,CendR NRP1 mod,VLA-4 inh,APOBEC3G inh,APOBEC3A inh,VLA-4 allo CP
COC(=O)[C@]1(Cc2ccccc2)N[C@H](CN(C)C(C)=O)[C@@H]2C(=O)N(Cc3ccccc3)C(=O)[C@@H]21,-1.2,-7.5,38.9,-6.3,-1.1,2.7
Nc1ccc2c(c1)C(=O)CCC2,nt,2.7,nt,nt,nt,nt
COc1ccccc1CNC(=O)C(C)NS(=O)(=O)c1ccccc1 (centres undefined),-3.8,4.0,6.6,-5.9,-1.3,-6.7
CCCCCCNC(=O)O[C@H]1C[C@H](C(=O)OC)[C@H](C(=O)OC)C2CN(S(=O)(=O)c3ccc(C)cc3)C[C@@]21O (some centres undefined),nt,8.3,nt,nt,nt,nt
Cn1c(CNC(=O)C2CCC(=O)N(CCc3cccc(F)c3)C2)nc2ccccc21 (centres undefined),5.4,4.6,35.7,-4.4,-1.7,nt
CC(OC(=O)c1cnccn1)C(=O)c1ccccc1 (centres undefined),2.2,13.1,5.7,-7.5,-1.1,nt
COc1ccc([N+](=O)[O-])cc1NCc1cccc([N+](=O)[O-])c1,-1.3,0.0,-7.4,-1.5,0.2,nt
CCOc1ccc(NC(=S)c2ccc3ccccc3n2)cc1,-3.9,5.7,9.3,29.0,-3.0,nt
O=C(Nc1cccc(S(=O)(=O)Nc2ccccc2F)c1)c1ccco1,1.2,-0.4,10.1,-0.4,0.4,nt
COC(=O)[C@]1(Cc2ccccc2)N[C@H](CN(C)C(=O)c2ccc(C(C)(C)C)cc2)[C@@H]2C(=O)N(Cc3ccccc3)C(=O)[C@@H]21,-4.6,-14.5,14.8,-2.5,-0.1,0.6
CCC(=O)c1cn(CC(=O)Nc2c(C)cccc2C)c2ccccc12,-1.8,-14.6,13.6,-2.2,1.4,7.4
COc1cccc(-c2sc3cc(OC)c(OC)cc3c2-c2ccc(OCCN3CCCCC3)cc2)c1,nt,-14.9,nt,0.0,1.7,0.0
Cc1nc2c(C)cccc2c2c1COC2,-1.4,6.9,-4.1,-1.3,1.6,nt
c1ccc(-c2sc3ccccc3c2-c2ccc(OCCN3CCCC3)cc2)cc1,-6.2,2.1,45.8,11.3,0.0,23.9
Cc1cc(C)n(-c2nnc3n2N=C(c2ccccc2)CS3)n1,1.8,3.7,-0.9,-8.3,-4.3,nt
Cc1ccc(-c2cc(C(=O)Nc3c(C)n(C)n(-c4ccccc4)c3=O)[nH]n2)c(O)c1,3.0,-3.4,10.1,3.5,3.6,6.3
COc1cc2c(cc1OC)C(NC(=O)c1ccc(C)cc1)CC2=O (centres undefined),2.1,1.2,6.2,-2.4,1.8,nt
COc1ccc(Cl)cc1NC(=O)CN(C)C(=O)CN1C(=O)NC2(CCCC2)C1=O,-2.3,9.8,7.0,-6.4,-1.1,nt
CCN(C[C@H]1N[C@@](Cc2ccccc2)(C(=O)OC)[C@H]2C(=O)N(Cc3ccccc3)C(=O)[C@@H]12)S(=O)(=O)c1ccc(C(C)(C)C)cc1,-1.5,-0.5,-14.8,-3.3,-1.0,15.0

# High-throughput results deposited in PubChem BioAssay by several laboratories.
